From PubChem BioAssay (NCATS)
Inconclusive results are not listed. Values without a mark were called inactive. Calls of active or inactive are those of the source. Calls follow the shape of the dose curve; as a rule, active = well fitted inhibition curve with a large enough effect; inconclusive = small, poorly fitted or top-dose-only effect; inactive = flat fitted curve, though single readings scatter.

How the values were obtained:
Experiment in all cases: Cytotoxic Profiling of Annotated Libraries Using Quantitative High-Throughput Screening (AID 1296008); also: nearly all actives have a fitted effect of over 60% in size
Conditions in all cases: Five cell lines viability, CellTiter-Glo ATP luminescence, 48-72 h; max response: hits give low values
[1] = test system: HEK293
Outline: (§1)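 Compounds were pin-transferred onto cells and incubated 48 or 72 hr at 37 degree Celsius, 95% humidity. CellTiter-Glo was added, plates sat 10 min at room temperature, then ATP-coupled luminescence was imaged as the viability read-out.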

[2] = test system: HaCat
Outline: as §1

[3] = test system: KB-3-1
Outline: as §1

[4] = test system: NIH3T3
Outline: as §1
% is scaled to controls: 0 for no effect and ±100 for the full control effect; potency is read from the fitted curve at half-maximal effect.

**Q.** CC[C@@H](N)CNc1ccnc(-c2cc(-c3cnn(C)c3)ccc2O)n1 was tested. Which Potency [1] did it give?
**A.** 5.17 µM (active)

**Q.** And the Potency [2]?
**A.** 5.8 µM (active)

**Q.** And the Potency [3]?
**A.** 4.61 µM (active)

**Q.** What about the Potency [4] of the same compound?
**A.** 14.6 µM (active)

**Q.** Which results are given for Fc1ccc2nc(CCC#Cc3ccccn3)cn2c1?
**A.** max response [1]: -6.15%; max response [2]: -2.5%; max response [3]: -13.9%; max response [4]: -0.863%

**Q.** What does the source list for CC(=O)N1CCN(Cc2ccc([C@H](C)Nc3nccc(N4C(=O)OC[C@@H]4C(C)C)n3)cc2)CC1?
**A.** max response [1]: -108%; max response [2]: -0.103%; max response [3]: 2.58%; max response [4]: -9.86%

**Q.** Which results are given for COC(=O)C[C@H]1[C@]2(C)C3=C(C)[C@H](c4ccoc4)C[C@H]3O[C@@H]2[C@H](OC(C)=O)C2[C@](C)(C(=O)OC)C=CC(=O)[C@@]21C (some centres undefined)?
**A.** max response [1]: -6.04%; max response [2]: -0.0032%; max response [3]: 1.1%; max response [4]: 4.56%

**Q.** With COC(=O)C1=COC(O[C@@H]2O[C@H](CO)[C@@H](O)[C@H](O)[C@H]2O)[C@H]2[C@@H]1[C@H](OC(=O)CCc1ccc(O)cc1)C[C@]2(C)O (some centres undefined) as the compound, how does the max response [1] read?
**A.** 0.992%

**Q.** And the max response [2]?
**A.** -1.18%

**Q.** What about the max response [3] of the same compound?
**A.** -2.46%

**Q.** And the max response [4]?
**A.** 2.76%

**Q.** Which Potency [1] does the source give for CN[C@H](C(=O)N[C@H](C(=O)N(C)[C@H](/C=C(\C)C(=O)O)C(C)C)C(C)(C)C)C(C)(C)c1ccccc1 here?
**A.** 0.0073 µM (active)

**Q.** What about the max response [2] of the same compound?
**A.** -1.54%

**Q.** And the Potency [3]?
**A.** 0.0046 µM (active)

**Q.** And the max response [4]?
**A.** -50.4%
